Assay results as given in PubChem BioAssay AID1053197 (The Scripps Research Institute Molecular Screening Center, 2014).
Out of some 370,000 compounds screened, about 2,600 (0.7%) were called active.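 Rule for the calls: active = inhibition above a cutoff: mean of compounds within the control limits plus 3 SD of those (cut at about 17% in these data); inactive = the rest.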 The entries come from a sample that favours actives as a whole.

Biological target: Sialate O-acetylesterase (Homo sapiens) (UniProt Q9HAT2)
Experiment: human SIAE inhibitors, primary screen, biochemical, fluorescence polarization, FP-Rh probe, 1536-well HTS (AID 1053197);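 note: 0% = plate median of compound wells and 100% = probe without SIAE protein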
Conditions: SIAE FP-Rh probe binding, at 9.66 µM, active compounds read high

Chain of Sialate O-acetylesterase (Homo sapiens) (Q9HAT2 whole entry, looked up): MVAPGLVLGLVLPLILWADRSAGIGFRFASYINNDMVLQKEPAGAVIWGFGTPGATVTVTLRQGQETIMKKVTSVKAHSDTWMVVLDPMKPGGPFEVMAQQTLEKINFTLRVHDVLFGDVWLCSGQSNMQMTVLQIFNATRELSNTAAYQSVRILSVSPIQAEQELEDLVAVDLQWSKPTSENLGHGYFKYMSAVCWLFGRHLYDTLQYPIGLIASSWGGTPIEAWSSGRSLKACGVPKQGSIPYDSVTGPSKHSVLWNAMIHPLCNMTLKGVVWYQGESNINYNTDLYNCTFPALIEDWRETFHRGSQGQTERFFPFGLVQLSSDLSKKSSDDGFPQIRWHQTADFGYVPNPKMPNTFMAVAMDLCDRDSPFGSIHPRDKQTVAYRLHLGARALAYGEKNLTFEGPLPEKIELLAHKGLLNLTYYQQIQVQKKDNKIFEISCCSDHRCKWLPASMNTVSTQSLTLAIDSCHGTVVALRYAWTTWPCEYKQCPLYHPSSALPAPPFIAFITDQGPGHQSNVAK

inhibition, inactive:
O=C(NCCCc1ccccc1)[C@H](Cc1ccccc1)NC1(C(=O)NCCc2c[nH]c3ccccc23)CCC1 4.77%, CCCCC(=O)NC(c1ccc(OC)c(OC)c1)c1ccc2cccnc2c1O (stereo not given) 15.1%, O=C1CCCC(O)=C1N=Nc1ccc2ncsc2c1 4.95%, COc1ccc([C@H]2OC(=O)C[C@H]2C(=O)N2CCN(c3ccccc3F)CC2)cc1OC -5.68%, Cc1ccccc1NC(=O)Cn1nnc(-c2ccccc2F)n1 -1.96%, O=C(O)/C(=C/c1cccnc1)NC(=O)c1ccccc1 5.04%, Cc1ccc(Cn2cc(CN3[C@@H](C)COc4cc(Br)ccc4S3(=O)=O)nn2)cc1 -0.41%, C=C1C(C(C)C)N(C)C2=NC(c3ccccc3)CC(=O)N12 (stereo not given) 6.93%, Cc1ccc(CN2CCCCC(NC(=O)C3CCCCC3)C2=O)cc1 (stereo not given) -2.58%, CC(=O)Nc1ccc(S(=O)(=O)N2CCN(C3CCCCCCC3)CC2)cc1 1.94%, COC(=O)C12C=C3CC(c4ccccc4)=C3C(=O)N1Cc1[nH]c3ccccc3c1C2 (stereo not given) 5.02%, CC(=O)Nc1ccc(OC[C@@H](O)CN2CCC(C(O)(c3ccccc3)c3ccccc3)CC2)cc1 -6.43%, Cc1ccc2c(c1)C1CN(C)CCC1N2C(=O)c1ccccc1NS(=O)(=O)c1ccc(F)cc1C (stereo not given) -4.94%, NC(=O)C1CCN(C(=O)COc2cccc3cccnc23)CC1 4%, CCCCNC(=O)C[C@H]1C[C@@]2(C(=O)OC)C(=C[C@H](COCc3ccccc3)O[C@@H]2C)N(Cc2ccc(Cl)cc2Cl)C1=O 11.1%, FC(F)(F)c1cccc(Cn2ccc3ccc(-c4ccc5ccn(Cc6ccccc6)c5c4)cc32)c1 -4.98%, CN[C@H]1C[C@H]2c3cc(N4CCOCC4)ccc3CCN2C[C@H]1[C@H](C)O 3.31%, FC(F)(F)c1cccc(NC(=S)OC2CCC23CCC(c2ccccc2)CC3)c1 (stereo not given) -8.64%, COc1ccc(CSc2nnc(SCC(=O)Nc3ccccc3C(F)(F)F)s2)cc1 2.74%, COC(=O)c1c(C(=O)OC)c2n(c1C)CCS2 -0.54%, O=C(CSc1ccc(-c2ccc(F)cc2)nn1)Nc1ccc2c(c1)OCCO2 9.37%, Cc1nc(CNc2ncnc3ccc(-c4ccc5c(c4)OCO5)cc23)cs1 -10.9%, COc1ccc(C(=O)OCCN2CCN(C3CN(Cc4cn(Cc5ccccc5F)nn4)S(=O)(=O)C3)CC2)cc1OC (stereo not given) 3.42%, Cc1nc2ccc(S(=O)(=O)NC(C(=O)N3CCCCCC3)C(C)C)cc2s1 (stereo not given) -3.13%, O=C(c1c[nH]c2ccccc12)N1CCC(Oc2cccnc2)CC1 7.61%, COc1ccc(N)c(C)c1 15.1%, COc1ccc(C2CC=C(C(=O)O)C(c3ccccc3F)N2S(=O)(=O)c2ccc(C)cc2)cc1OC (stereo not given) -2.16%, Cc1nc(-c2ccc(F)cc2)c(CC(=O)N(C)CC(=O)Nc2c(C)cccc2C)s1 -6.4%, Cc1ccc(NC(=O)Nc2cc(C)nn2-c2ccccc2)cc1 0.39%, CCOC(=O)[C@]12CCCC=C1N(Cc1ccc(OC)cc1)C(=O)[C@@H]2CC(=O)NCc1cccs1 0.94%, C/C(=N\NC(=O)c1cccnc1)c1ccc(-n2ccnc2)cc1 2.74%, Clc1ccc(-n2c(SC/C=C/c3ccccc3)nnc2-c2ccco2)cc1 6.61%, C=CCN1C(=O)[C@@H](CC(=O)N2CCN(C(=O)OCC)CC2)[C@]2(C(=O)OCC)CCCCC/C=C/12 2.29%, COC(=O)[C@]12C[C@H](CC(=O)NCCCN3CCCC3=O)C(=O)N(CCc3ccc(OC)c(OC)c3)C1=C[C@H](COCc1ccccc1)O[C@@H]2C -1.06%, Cc1cccc(C2C3=C(CCCC3=O)N=C3c4ccccc4C(=O)C32)c1 (stereo not given) 6.75%, COc1ccc(NC(=O)CSc2ccc(-c3ccco3)nn2)c(OC)c1 4.03%, COc1ccc(C(=O)O)cc1S(=O)(=O)NC1CCN(Cc2ccccc2)CC1 0.4%, c1ccc(CNCc2ccc(CNCc3ccccc3)cc2)cc1 -0.12%, Cc1cc(C(=O)NNC(=O)c2cccc(S(=O)(=O)N3CCOCC3)c2)c2ccccc2n1 0.67%, COC(=O)CC1CCc2cc(C)cc(C(CC(C)C)NC(=O)[C@H](CC(C)C)NC(=O)OCc3ccccc3)c2O1 (stereo not given in full) 4.19%, CC(=O)N1CCc2cc(S(=O)(=O)NCCC(=O)N3CCCC3)ccc21 -1.37%, CCOc1cc(N2CCOCC2)c(OCC)cc1NC(=O)C1=NN(c2cccc(C)c2)C(=O)CC1 7.16%, O=C(CSc1nc2ccccc2s1)N=Nc1c(O)[nH]c2ccccc12 -11.1%, CC(=O)Nc1cnc(-c2ccc(O)cc2C)cn1 1.05%, CCn1c(=O)n2n(c1=O)[C@@]1(C=C3CCCC[C@H]32)N=C(NC(=O)c2ccccc2)N(Cc2ccccc2)[C@H]1Cc1ccccc1 7.65%, C=CCN1C(=O)[C@@H](CC(=O)NCCCCc2ccccc2)[C@]2(C(=O)OCC)CCCCC/C=C/12 -2.6%, COc1cccc(N(C)C(=O)[C@@H](C)[C@@H](O)c2ccc3ccccc3c2)c1 -4%, CN(CCO)c1cccc2c1S(=O)(=O)N(Cc1cn(Cc3ccc(C(F)(F)F)cc3)nn1)Cc1ccccc1O2 -1.94%, Fc1ccc2nc(COCc3nc4ccc(F)cc4[nH]3)[nH]c2c1 -7.18%, O=C(Cn1cncn1)N/N=C/c1c2ccccc2cc2ccccc12 -1.87%, Cc1ccc(O)c(NC(=O)c2cc(-c3ccco3)on2)c1 3.18%, COC(=O)[C@]12C[C@H](CC(=O)NCc3cccc4ccccc34)C(=O)N(CCc3ccc(OC)c(OC)c3)C1=C[C@H](C1CCCC1)O[C@@H]2C -2.97%, COc1ccc(C#CCNCc2ccc(OC)cc2OC)cc1 3.3%, C[C@H](C(=O)N(C)c1ccccc1)[C@@H](O)c1ccc2ccccc2c1 3.1%, CCC(NC(=O)C1C2C=CC3(CN(Cc4ccccc4)C(=O)C13)O2)c1ccccc1 (stereo not given) 0.07%, COc1ccccc1C(=O)NC1CCCCN(C(C)C)C1=O (stereo not given) 0.76%, COCCNC(=O)c1cc2c(Br)ccc(Br)c2nc1N -3.42%, CN(C(=O)COc1nnc(-c2cccs2)c(-c2cccs2)n1)c1ccccc1 -4.55%, C=C(C)C#CC(Cc1ccccc1)N(CC1CC1)/C(N)=N/C(=O)OCc1ccccc1 (stereo not given) 8.05%, COc1ccc(-c2cc(-c3nnc(SCC(=O)Nc4cccc5ccccc45)n3N)[nH]n2)cc1 1.67%, C#CCNC(=O)C[C@H]1C[C@@]2(C(=O)OC)C(=C[C@H](C(C)C)O[C@@H]2C2CC2)N(Cc2ccco2)C1=O 4.68%, C[C@H]1[C@H](NC(=O)c2cccc(N(C)C)c2)CC[C@@]23CCCN2C(=O)CCC[C@@H]13 0.13%, CCC1C(=O)NCCN1C(=O)c1ccc2nc(Cc3ccc(OC)cc3)oc2c1 (stereo not given) -0.21%, Cc1ccc(-n2c(SCC(=O)Nc3cccc4ccccc34)nnc2-c2ccco2)cc1 -4.95%, COC(=O)C1CN(CCc2ccccc2)CCS(=O)(=O)N1Cc1cccc(Cl)c1 (stereo not given) -0.76%, COc1cc(C(=O)Nn2c(CC(C)C)nc3ccccc3c2=O)cc(OC)c1OC -1.34%, CC(C)C(C#CC1CC1)N(Cc1ccc2c(c1)OCO2)C(N)=NC(=O)/C=C/c1cccc(C(F)(F)F)c1 (stereo not given) -3.05%, CCCCn1c(=S)[nH]c2cc(S(=O)(=O)N3CCCCC3)ccc21 8.16%, COC(=O)[C@]12C[C@H](CC(=O)NCc3cccs3)C(=O)N(CCc3ccc(OC)c(OC)c3)C1=C[C@H](C(C)C)O[C@@H]2C1CC1 9.66%

inhibition, active:
Cn1c(NN)nc2sc3c(c2c1=O)CCC3 41.8%, Cc1nc(-c2ccc(Cl)cc2)sc1C(=O)NN 17.1%, CCOC(=O)C1=C(C)N=C2c3ccccc3C(=O)C2C1c1ccc(Br)cc1 (stereo not given) 18%, O=C1CCN(C(=S)NCCc2ccccc2)CC1 17.5%, CC(C)=CCCC1(C)C=Cc2c(ccc3c2[nH]c2cc(O)c(C)cc23)O1 (stereo not given) 20.8%, Cc1cccc(C)c1NC(=O)CN(C)C(=O)CCC(=O)c1ccccc1 19.1%, NS(=O)(=O)c1ccc(NC(=O)COC(=O)c2c3c(nc4ccccc24)/C(=C\c2ccc4c(c2)OCO4)CCC3)cc1 43.9%, COc1ccccc1/C=C/C=N/NC(=O)CN1CCN(Cc2ccccc2)CC1 17.3%, CC(=O)CSc1nnc(CSc2ncccn2)n1C1CCCCC1 23.7%, Cc1cccc(C2c3c(n(C)c(=O)n(C)c3=O)N=C3c4ccccc4C(=O)C32)c1 (stereo not given) 17.7%, Oc1ccc(N=Cc2c(O)ccc3ccccc23)cc1 21%, Cn1cccc1/C=N/NC(=O)CNc1cccc2ccccc12 18.6%, Cc1ccc2c(c1)C1CN(C)CCC1N2C(=S)Nc1ccc(OC(F)F)cc1 (stereo not given) 19%, CCOC(=O)C1Sc2[nH]c(=O)sc2C(c2ccc(Cl)cc2)C1C(=O)OCC (stereo not given) 24.7%, S=C(Nc1ccc(Br)cc1)NC1CCN(Cc2ccccc2)CC1 17.1%, CCn1c(=O)n(CC)c2cc(N3CCCC3)c(NC(=O)c3ccccc3Br)cc21 17.9%
